# Screens as filed in PubChem.
# Shown are actives, neighbours in structure and some others; about 9.2% of the full set was active somewhere.
# Rab9 prom act – activates the Rab9 promoter; Huh7 Rab9 promoter-luciferase reporter, luminescence, 24 h; Potency, µM (titrated, usually from 9.22 µM), for inactives: at the highest dose activation, negative = inhibition, hits mostly activators; 320,000 tested, 2.8% active; AID 485297; note: % of control where 0% means no effect; nearly all actives have a fitted effect of over 60% in size
#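 Huh7 cells stably carrying a Rab9 promoter-luciferase reporter, 1500 cells per well in OP-MEM I with 10% FBS, treated with compound 24 hours at 37C. Luciferase activity read by luminescence after 10 minutes with Amplite reagent.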
# ELG1 genotox – inducers of genotoxicity in HEK293T ELG1-luciferase cells; HEK293T ELG1-luciferase reporter, luminescence, 16 h; Potency, µM (doses to about 46 µM), without a hit: at the highest dose activity change, positive = activation, actives largely listed as activators; 330,000 tested, 1.3% active; AID 504466; note: % of control where 0% means no effect; nearly all actives have a fitted effect of over 60% in size
#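 Quantitative HTS format in 1536-well plates. HEK293T ELG1-luciferase reporter cells receive test compound and are incubated 16 hr at 37 °C, 5% CO2; ONE-Glo added, 30 min room temperature, then luminescence read.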
# FLuc modulator – firefly luciferase modulation, counter-screen for miR-21 project; purified FLuc, Km substrates, luminescence inhibition; P08659; 360,000 tested, 6.9% active; Potency, µM (top dose mostly 57.5 µM), without a hit: at the top dose activity change, negative = inhibition, hits mostly inhibitors;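 note: plate controls were vehicle for no effect and reference inhibitor for full effect; nearly all actives have a fitted effect of over 55% in size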
# Target sequence (P08659 whole entry, looked up): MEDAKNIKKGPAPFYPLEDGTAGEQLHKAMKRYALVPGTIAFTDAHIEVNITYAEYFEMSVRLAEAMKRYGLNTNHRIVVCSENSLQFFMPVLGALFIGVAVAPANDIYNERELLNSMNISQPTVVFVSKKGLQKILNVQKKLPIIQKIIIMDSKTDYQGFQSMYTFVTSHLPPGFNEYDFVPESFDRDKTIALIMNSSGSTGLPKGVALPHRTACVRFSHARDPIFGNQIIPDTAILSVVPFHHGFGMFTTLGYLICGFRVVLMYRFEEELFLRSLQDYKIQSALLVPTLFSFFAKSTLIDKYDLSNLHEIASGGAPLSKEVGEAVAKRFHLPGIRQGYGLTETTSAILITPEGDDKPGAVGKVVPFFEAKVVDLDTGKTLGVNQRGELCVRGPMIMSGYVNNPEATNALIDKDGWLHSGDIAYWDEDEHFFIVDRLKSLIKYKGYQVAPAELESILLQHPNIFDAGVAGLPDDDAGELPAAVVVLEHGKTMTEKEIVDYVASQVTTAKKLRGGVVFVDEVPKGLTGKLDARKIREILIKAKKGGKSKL
#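 Purified P. pyralis luciferase, 10 nM final, with Km-level 10 uM D-luciferin and 10 uM ATP in 50 mM Tris acetate pH 7.5, 10 mM Mg acetate, 0.01% Tween-20, 0.05% BSA; 6-point qHTS titration about 60 µM downward; luminescence read.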
# SMN2 splice up – increases expression of the SMN2 splice variant | HEK293 SMN2-luciferase splicing reporter, luminescence, 30-36 h | Potency, µM (series often up to 46.1 µM), for inactives: at the highest dose activity change, positive = activation, actives largely listed as activators | 210,000 tested, 2.8% active | AID 1458; note: % of control where 0% means no effect; nearly all actives have a fitted effect of over 55% in size
#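 HEK293 cells carry an SMN2 […]–luciferase reporter in which exon 7 inclusion puts luciferase in frame. Cells were plated 10-12 h before compound addition, then incubated 30-36 h at 37C. ONE-Glo luminescence was read; sodium butyrate at 4.5 mM final served as control.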
# ELG1 repair inh – ELG1-dependent DNA repair inhibition; Potency, µM (top dose mostly 46.1 µM), for the others: at the highest dose activity change, negative = inhibition, usual class: inhibitors; 330,000 tested, 2.3% active; HEK293T ELG1-luciferase reporter, luminescence, 16 h; DNA damage induced by 5-fluorouridine; note: % is set by controls: 0 for no effect and ±100 for the full control effect; nearly all actives have a fitted effect of over 55% in size
#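 Luminescence from the luciferase reporter, measured 30 min after ONE-Glo reagent at room temperature, was the read-out. Beforehand, 2,000 cells per well were exposed for 16 hr at 37 °C to 5-fluorouridine together with compound or vehicle.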
# NPC1 prom act – activates the NPC1 promoter | 320,000 tested, 2.4% active | Huh7 NPC1 promoter luciferase reporter, 24 h | Potency, µM (titrated, usually from 9.22 µM), for inactives: top-dose activation, actives largely listed as activators; note: % of control where 0% means no effect; nearly all actives have a fitted effect of over 60% in size
#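 Huh7 reporter cells (NPC1 promoter driving luciferase) are dosed with compound for 24 h at 37 °C, 5% CO2; luciferase detection reagent is then added and luminescence measured after 10 min at ambient temperature.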
# Numbers without * were called inactive; ? = inconclusive; / = no result given; [ ] = another dose, or the depositor's remark. Calls come from the whole dose curve; as a rule, active = well fitted curve in the direction sought with a large enough effect; inconclusive = small, poorly fitted or top-dose-only effect, or another doubt; inactive = no such curve, though single readings can be large; an effect the other way counts as inactive or inconclusive. Potency is the fitted concentration of half-maximal effect.
SMILES,Rab9 prom act,ELG1 genotox,FLuc modulator,SMN2 splice up,ELG1 repair inh,NPC1 prom act
COC(=O)Cc1ccc(NC(=O)c2ccccc2Br)cc1,1.9%,10.3%,16.9µM*,4.8%,?,12.1%
CC(C)CCCNc1nc(N2CCOCC2)nc(N2CCOCC2)n1,-2.3%,-0.2%,0.1%,-11.0%,10.3µM*,0.5%
CC(C)(C)c1cc(Br)c(O)c(CN(Cc2cc(C(C)(C)C)cc(Br)c2O)C2CCCCC2)c1,/,/,/,-12.6%[9.22 µM],/,/
CCOc1ccc2nc(N3CCCC(C(=O)Nc4ccc(OC)cc4)C3)sc2c1 (stereo not given),/,/,1.51µM*,21.8%,/,/
CCCc1ncc(CN2CCC(C(=O)Nc3cccc(-c4cscn4)c3)CC2)cn1,-19.3%,-8.8%,-0.6%,/,8.2µM*,-9.5%
C/C(=N\NS(=O)(=O)c1ccc([N+](=O)[O-])cc1)c1ccc(NC(=O)c2ccco2)cc1,4.8%,?,?,17.8µM*,?,10.8%
Cc1ccc(OCC(O)CN2CCOCC2)cc1C (stereo not given),-2.5%,1.4%,1.5%,/,-5.8%,-0.2%
Cc1ccc(OCc2cc(C(=O)NCc3ccc(OC(F)(F)F)cc3)no2)cn1,2.0%,-8.0%,3.2%,/,-2.7%,-2.2%
COc1cc(OC)c(OC)cc1/C=N/Nc1nc2ccccc2[nH]1,8.8%,1.3%,-14.2%,/,?,1.1%
O=C(COc1ccccc1F)N/N=C1\CCCc2ccccc21,?,?,15.1µM*,/,?,?
COc1ccc(CCC(=O)c2c(O)cc(O[C@@H]3O[C@H](CO)[C@@H](O)[C@H](O)[C@H]3O[C@@H]3O[C@@H](C)[C@H](O)[C@@H](O)[C@H]3O)cc2O)cc1O,/,/,/,8.8%,/,/
CCN(CC)c1cccc(O)c1,/,/,/,2.6%,/,/
COc1ccc(-c2cc(C(=O)NCCCN3CCOCC3)c3ccccc3n2)cc1OC,0.9%,-1.7%,-16.6%,/,2.1%,-3.6%
CC(C)NC(=O)CCCOc1ccc(Cl)cc1Cl,24.0%,?,?,-2.4%,?,15.3%
Cc1cc([N+](=O)[O-])cc(/C=N/n2c(C)nc3ccccc3c2=O)c1O,-0.5%,0.6%,2.9%,/,?,0.8%
CCOc1ccc(C(=O)CCN2CCCCCC2)cc1,-1.4%,0.2%,-12.6%,12.8%,-4.6%,-1.1%
COc1ccc(-c2csc(NC3=NCCCCC3)n2)cc1,?,25.4%,12µM*,-3.6%[1.84 µM],?,?
Cc1cc(C(=O)CSc2nc3ccccc3[nH]2)c(C)n1CC1CCCO1 (stereo not given),?,-10.4%,0.536µM*,-53.4%,?,?
CCOc1ccc(NC(=O)N2CCN(c3nnc(C)c4c(C)n(-c5ccccc5)nc34)CC2)cc1,/,/,-9.7%,/,/,/
Cc1ccc(Cl)cc1N(C)C(=O)c1noc2c1CCCCC2,/,/,-8.1%,/,/,/
O=C(NCc1ccc(Cl)cc1)c1ccc2oc(=O)n(Cc3ccccc3)c2c1,/,/,-9.5%,/,/,/
Cc1ccc(C(=O)CSc2cc(C)[nH]c(=O)n2)cc1,3.98µM*,?,13.5µM*,/,?,3.16µM*
O=C(CN1C(=O)COc2ccc(S(=O)(=O)N3CCCC3)cc21)NCCc1ccc(Cl)cc1,/,/,3.7%,/,/,/
COc1nc(Nc2ccc(C(C)C)cc2)nc(OC)n1,19.6%,15.5%,?,?,?,24.7%
O=C(CCCN1C(=O)c2cccc3cccc(c23)C1=O)N1CCN(c2ccccc2O)CC1,-2.7%,-10.4%,2.3%,-8.2%,10.3µM*,4.4%
SMILES,Rab9 prom act,ELG1 genotox,FLuc modulator,SMN2 splice up,ELG1 repair inh,NPC1 prom act
COC(=O)c1c(NC(=S)NN2CCOCC2)sc2c1CCCC2,-2.6%,-3.6%,15.1µM*,/,-17.4%,-1.6%
O=C(Nc1cccc(NC(=O)c2cccs2)c1)c1ccc(F)cc1,-4.3%[1.84 µM],-5.4%,21.3µM*,/,-5.5%,0.2%
COc1ccc(-c2cc(C(=O)NNC(=O)c3csc(N4CCOCC4)n3)c3ccccc3n2)cc1,2.4%,-23.5%,12µM*,/,?,-2.2%
COC(=O)c1cc(-c2ccc(NC(C)=O)cc2)nc2ccccc12,-3.3%,-3.4%,12µM*,-4.9%,0.1%,-1.3%
CCc1ccc(-c2nc(SCC(=O)NC3CC3)n[nH]2)cc1,15.1%,?,13.5µM*,/,?,-2.4%
CCc1ccc(N2C(=O)C3C4C=CC(CC4)C3C2=O)cc1 (stereo not given),19.0%,9.1%,4.26µM*,/,?,2.5%
COc1cc2c(cc1OC)C(c1ccccc1C)CC(=O)N2 (stereo not given),13.8%,0.4%,-1.4%,/,4.3%,-3.6%
Cn1c(/C=C/c2ccccc2)nc2ccccc21,?,?,0.135µM*,/,?,0.562µM*
Cc1ccc2nc(C)cc(Nc3ccc([N+](=O)[O-])cc3)c2c1,-17.5%,5.8µM*,0.6%,-108.3%,?,-20.7%
Cc1[nH]c2ccccc2c1/C=C/c1nc2ccccc2c(=O)n1CCO,-34.2%,-3.6%,?,6.1%,1.83µM*,19.6%
CC(C)C[C@@H](CC(=O)N[C@@H](CCC(=O)O)CC(=O)O)NC(=O)[C@@H]1CNCC[C@H]1NC(=O)C[C@@H](NC(=O)C[C@H](CO)NC(=O)[C@@H]1CCCC[C@H]1N)C(C)C,/,/,/,0.7%,/,/
O=C1c2ccccc2C(=O)c2cc(NC(=O)C3CC3)ccc21,2.24µM*,?,?,11.2µM*,?,2.51µM*
Cc1occc1-c1nnc(SCc2cc(=O)n3cc(Br)ccc3n2)n1C,-0.6%,-3.2%,1.4%,-2.3%,-6.2%,-6.4%
COC(=O)c1cccc(S(=O)(=O)N(Cc2ccco2)Cc2cc3cc(OC)ccc3[nH]c2=O)c1,-4.3%,-9.5%,5.2%,-9.7%,14.6µM*,-4.7%
CCCCSC(=O)Nc1ccccc1,6.9%,?,16.9µM*,7.4%,?,-0.8%
CC(=O)N1CCc2cc(Br)cc(S(=O)(=O)N3CCN(c4cccc(C(F)(F)F)c4)CC3)c21,/,/,-0.9%,-6.8%,/,/
Cn1cc([N+](=O)[O-])c(C(=O)Nc2nccs2)n1,-13.9%,-0.2%,-0.4%,/,?,-0.3%
Cc1nc2ccc(NC(=O)Cc3ccsc3)cc2s1,?,11.6µM*,12µM*,?,?,2.82µM*
Cc1ccc(S(=O)(=O)N2CCN(C(=O)COC(=O)c3ccc(O)cc3)CC2)c(C)c1,0.8%,-5.1%,-0.2%,/,-21.0%,0.1%
CN(C)/C=C/C(=O)c1cccc([N+](=O)[O-])c1,-31.5%,6.4%,0.0%,7.9%,22.5%,0.4%
O=C(NNC(=O)C1[C@H]2CCCC[C@@H]12)Nc1cccc2ccccc12 (stereo not given in full),-2.1%,-10.4%,-16.1%,/,25.9µM*,7.2%
Cc1ccc(C(=O)Oc2cccc(-n3cnnn3)c2)cc1,-4.4%,?,?,-0.1%,?,1.0%
CC(=O)c1ccc(NC(=O)C(C)OC(=O)COc2ccc(C#N)cc2)cc1 (stereo not given),-4.7%,0.1%,-0.2%,/,?,1.3%
NC(=O)c1cccnc1Nc1ccccc1Cl,1.1%,14.4%,?,-18.8%,?,2.9%
